GAA inh: inhibitors of human lysosomal alpha-glucosidase; P10253; purified human GAA, 4-MU-alpha-glucoside fluorescence; Potency, µM (top dose mostly 76.9 µM), inactives show at the highest dose activity change, negative = inhibition, usual class: inhibitors; 200,000 compounds, 0.005% hits;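 also: potency is read from the fitted curve at half-maximal effect; plate controls were uninhibited enzyme wells for no effect and no-enzyme background for full effect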
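Endpoint fluorogenic read: 20 min room-temperature reaction of 4 nM human alpha-glucosidase with 400 uM 4-methylumbelliferyl-alpha-D-pyranoside, pH 5.0, quenched with 1M NaOH/1M glycine pH 10. AC50 from Hill modeling.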
GAA glycogen: GAA glycogen-cleavage inhibition or activation; P10253; recombinant GAA, glycogen substrate, Amplex Red glucose oxidase fluorescence; Potency, µM (series often up to 76.4 µM), without a hit: at the highest dose activity change, negative = inhibition, most hits filed as inhibitors; 300,000 compounds, 0.38% hits;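 also: potency is read from the fitted curve at half-maximal effect; 0% = full enzyme reaction and -100% = no-enzyme basal signal; the screen sought inhibitors and activators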
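qHTS, 1536-well; enzyme 4 nM final; cpd up to 77 uM; substrate bovine liver glycogen 30 ug; 50 mM citrate/phosphate pH 5.0, 0.01% Tween-20; 37 C, 40 min; Amplex Red detection 45 min RT; Hill fit → AC50.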
GAA spleen mod: inhibits or activates alpha-glucosidase in human spleen homogenate; P10253; human spleen homogenate, 4-MU-alpha-glucoside fluorescence; Potency, µM (highest dose often 79.9 µM), for the others: at the highest dose activity change, negative = inhibition, actives largely listed as inhibitors; 240,000 compounds, 0.006% hits;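 also: potency is read from the fitted curve at half-maximal effect; 0% = enzyme with vehicle and -100% = no enzyme basal signal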
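Human spleen homogenate (1 ug) incubated with compounds and 1 mM 4-methylumbelliferyl-alpha-D-glucopyranoside in pH 5.0 citrate/phosphate buffer, 37 C, 40 min. Stopped at pH 10; 4-MU fluorescence (Ex 365/Em 440 nm); AC50 by Hill fit.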
GLA inh pH 4.5: inhibitors of human alpha-galactosidase A at pH 4.5; P06280; purified enzyme, 4-MU-alpha-Gal fluorescence, pH 4.5; activity change, negative = inhibition, % at 105 µM; 230,000 tested, under 10 active; AID 1467;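 also: 0% = full activity with enzyme and -100% = basal without enzyme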
aGal spleen mod: alpha-galactosidase A (human) modulation. P06280. human spleen homogenate, 4MU-alpha-Gal fluorescence, 40 min. Potency, µM (series often up to 80 µM), without a hit: top-dose activity change, negative = inhibition, hits mostly inhibitors. 240,000 compounds, 0.008% hits. AID 2107;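 also: potency is read from the fitted curve at half-maximal effect; 0% = enzyme with vehicle and -100% = no enzyme basal signal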
Target sequence (P06280 32-429 limits assumed): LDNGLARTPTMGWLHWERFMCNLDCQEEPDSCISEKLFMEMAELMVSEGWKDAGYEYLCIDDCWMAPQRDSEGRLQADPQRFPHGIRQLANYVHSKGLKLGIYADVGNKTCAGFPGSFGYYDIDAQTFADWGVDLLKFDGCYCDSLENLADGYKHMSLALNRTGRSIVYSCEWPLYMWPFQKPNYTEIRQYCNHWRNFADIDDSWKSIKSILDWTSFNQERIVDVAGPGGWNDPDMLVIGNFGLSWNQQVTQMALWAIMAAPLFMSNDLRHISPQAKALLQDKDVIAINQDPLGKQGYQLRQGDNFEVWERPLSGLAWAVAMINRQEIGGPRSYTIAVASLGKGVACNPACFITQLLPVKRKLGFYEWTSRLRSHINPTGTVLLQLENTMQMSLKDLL
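qHTS titration in buffer at pH 5.0. Alpha-galactosidase activity in spleen homogenate was measured via 4-methylumbelliferone release from 1 mM fluorogenic substrate after 40 min at 37C and a pH 10 stop. AC50 came from Hill fits of control-normalized data.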
The depositor's hits bear a star; ? = inconclusive; · = not tested or not shown; [ ] = dose if it differs, or a comment. The entries come from a sample that favours hits as a whole. Calls follow the shape of the dose curve; as a rule, active = well fitted curve in the direction sought with a large enough effect; inconclusive = small, poorly fitted or top-dose-only effect, or another doubt; inactive = no such curve, though single readings can be large; an effect the other way counts as inactive or inconclusive.

SMILES | GAA inh | GAA glycogen | GAA spleen mod | GLA inh pH 4.5 | aGal spleen mod
Cc1noc(C)c1-c1ccc2ncnc(NCC3CCN(C)CC3)c2c1 | · | · | 0% | · | -1%
Cc1ccccc1NC(=S)NNc1ncc(C(F)(F)F)cc1Cl | -1% | ? | -8% | 3 | 3%
O=C(CN1CCN(c2ccccc2)CC1)N1CCc2ccccc21 | · | 2% | · | · | ·
CCOC(=O)N/N=C1/C[C@@H](O)[C@@H](O)[C@@H]2[C@@H]3C(=O)N([C@@H](C)c4ccccc4)C(=O)[C@H]3CC[C@@H]12 | · | · | 4%[17.4 µM] | · | 6%[17.5 µM]
O=C(O)CC1=C(O)C(=O)N(c2ccccc2)C1c1ccc(Br)cc1 (centres undefined) | 0% | 25µM* | -3% | 6 | -13%
CCOC(=O)CNc1c(-c2ccc(Cl)cc2)nc2cnccn12 | ? | 40µM* | 1% | 3 | 3%
CCOC(=O)Cc1csc(NC(=O)Nc2ccc(OC(F)(F)F)cc2)n1 | 1%[15.4 µM] | -1% | -9% | 5 | 4%
Cc1noc(C)c1-c1ccc2ncnc(NCc3ccccc3Cl)c2c1 | · | · | 4% | · | -18%
CC(=O)Oc1ccc2c(=O)c(Oc3ccccc3)c(C)oc2c1OC(C)=O | -1% | 3.5µM* | -9% | -8 | -2%
C=CCc1ccc(O)c(-c2ccc(O)c(CC=C)c2)c1 | · | 35µM* | -11% | -3 | -20%
CCCCN(CC)CCCNC(=O)Nc1sc2nc3n(c(=O)c2c1C)CCC(C)CC3 (centres undefined) | · | 10µM* | · | · | ·
Cc1cc(Nc2c(C)n(C)n(-c3ccccc3)c2=O)n2c(nc3ccccc32)c1C#N | -9% | 14µM* | -1% | -13 | 1%
NCC(=O)N[C@@H](CCCN=C(N)N)C(=O)NCC(=O)N[C@@H](CC(=O)O)C(=O)N[C@@H](CC(N)=O)C(=O)N1CC[C@@H](C(=O)O)C1 | · | · | 2% | -18 | 10%
Cc1cccc(Nc2c(-c3ccc(N4CCOCC4)cc3)nc3ncccn23)c1 | 4% | 35µM* | -3% | 6 | -1%
O=C(NNc1c2ccccc2nc2ccccc12)c1ccccc1O | -3% | 7% | -5% | 5 | 23%
O=C(N/N=C/C1CC=CCC1)c1cc(Br)ccc1O (centres undefined) | 4% | ? | -5% | -4 | -3%
O=C(NNc1ccccn1)C(=O)NNS(=O)(=O)c1ccc(Cl)cc1 | 5% | 3.2µM* | -6% | -5 | 0%
O=C(NNc1nc2c(F)cccc2s1)C1=COCCO1 | 2% | ? | 8% | -4 | -5%
CC[C@H](C)[C@H](NC(=O)[C@H](Cc1ccc(O)cc1)NC(=O)[C@@H](NC(=O)[C@H](CCCN=C(N)N)NC(=O)[C@@H](N)CC(=O)O)C(C)C)C(=O)N[C@@H](Cc1ccc(N)cc1)C(=O)N1CCC[C@H]1C(=O)N[C@@H](Cc1ccccc1)C(=O)O | · | · | -14% | · | 1%
O=c1c2ccccc2[nH]c2ccc(O)cc12 | · | 20µM* | · | · | ·
Cn1c(CNc2ccccc2O)nc2ccccc21 | 4%[15.4 µM] | 14µM* | -6% | -1 | -6%
CCCc1cc(Nc2c(C)n(C)n(-c3ccccc3)c2=O)n2c(nc3ccccc32)c1C#N | ? | 14µM* | -2% | -18 | 10%
O=C1OC2(c3cc(Br)c(O)c(Br)c3Oc3c2cc(Br)c(O)c3Br)c2c(Cl)c(Cl)c(Cl)c(Cl)c21 | · | · | 8% | · | 10%
Cc1ccc(Nc2cc(C)c3c(O)cccc3n2)cc1C | · | ? | -1% | -9 | 9%
Oc1ccccc1-c1nc2cnccn2c1Nc1ccc2c(c1)OCCO2 | ? | 7.9µM* | -3% | -5 | 3%
SMILES | GAA inh | GAA glycogen | GAA spleen mod | GLA inh pH 4.5 | aGal spleen mod
O=C(Cc1cc(=O)oc2cc(O)ccc12)N[C@@H](Cc1c[nH]c2ccccc12)C(=O)O | · | -4% | · | · | ·
CCCCn1c(C)cc2cc(O)ccc21 | 1% | 32µM* | -5% | -6 | -5%
Nc1n[nH]c(C2CC2)c1N=Nc1ccc(Cl)c(Cl)c1 | · | -7% | -10% | -7 | 3%
CC(C)(C)NC(=S)Nc1ccc(Nc2ccccc2)cc1 | -8% | 14µM* | ? | -7 | 0%
COc1ccc(C(=O)N2CCN(Cc3cc(OC)c(O)c(OC)c3)CC2)cc1OC | 3% | 20µM* | 7% | 1 | 6%
O=[N+]([O-])c1ccc(N/N=C/c2ccc[nH]2)cc1 | 1% | 7.9µM* | -11% | -6 | 2%
COc1cccc(/C=N/Nc2ccc(S(=O)(=O)O)cc2)c1O | 5% | 7.9µM* | 1% | 6 | -3%
COc1ccc(C(=O)NNC(=S)NC(=O)c2cccnc2)cc1 | 4% | 40µM* | -3% | -2 | 1%
